# Measurements taken from PubChem BioAssay AID1159580 (chemical genetic matrix, 2015).
# The campaign covered roughly 5,500 compounds. About 2,000 (36%) were called active. Not shown: some 18% with an inconclusive outcome. The list shows a part of the results. Unmarked numbers belong to inactive results. No stated cut-off is given here; in the data, active means normalized growth mostly below about 0.91 (no sharp cut-off); inconclusive means no clear call, values can overlap the other calls; inactive means mostly above about 0.92.
# Assay: chemical genetic growth profiling, strain panel (AID 1159580);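 further: tested at 20 µM; growth read once vehicle control cultures reached saturation at 30 °C; 1 = growth at the plate median or of vehicle wells; lower values mean less growth of the strain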
# Details: growth OD
smiles,measurement,setting,value
COc1cc2c(cc1OC)C1C(=O)c3c(cc4c(c3O)C=CC(C)(C)O4)OC1CO2 (configuration not stated),normalized growth,"S. cerevisiae deletion strains, locus YBR021W, strain FUR4, active compounds read low",1
same,normalized growth,"S. cerevisiae deletion strains, locus YBR229C, strain ROT2, active compounds read low",1.02
same,normalized growth,"S. cerevisiae deletion strains, locus YCL029C, strain bik1, active compounds read low",1.03
same,normalized growth,"S. cerevisiae deletion strains, locus YDL035C, strain GPR1, active compounds read low",1.03
same,normalized growth,"S. cerevisiae deletion strains, locus YDL074C, strain BRE1, active compounds read low",1.13
same,normalized growth,"S. cerevisiae deletion strains, locus YDL101C, strain DUN1, active compounds read low",1.01
same,normalized growth,"S. cerevisiae deletion strains, locus YDL134C, strain PPH21, active compounds read low",1
same,normalized growth,"S. cerevisiae deletion strains, locus YDL185W, strain tfp1, active compounds read low",1.02
same,normalized growth,"S. cerevisiae deletion strains, locus YDL192W, strain arf1, active compounds read low",0.996
same,normalized growth,"S. cerevisiae deletion strains, locus YDR101C, strain arx1, active compounds read low",0.99
same,normalized growth,"S. cerevisiae deletion strains, locus YDR162C, strain NBP2, active compounds read low",1.03
same,normalized growth,"S. cerevisiae deletion strains, locus YDR318W, strain mcm21, active compounds read low",1.02
same,normalized growth,"S. cerevisiae deletion strains, locus YDR388W, active compounds read low",1.02
same,normalized growth,"S. cerevisiae deletion strains, locus YDR502C, strain sam2, active compounds read low",1.02
same,normalized growth,"S. cerevisiae deletion strains, locus YER110C, active compounds read low",1.02
same,normalized growth,"S. cerevisiae deletion strains, locus YER155C, strain BEM2, active compounds read low",1.04
same,normalized growth,"S. cerevisiae deletion strains, locus YER167W, strain BCK2, active compounds read low",1.01
same,normalized growth,"S. cerevisiae deletion strains, locus YGL078C, strain dbp3, active compounds read low",1.01
same,normalized growth,"S. cerevisiae deletion strains, locus YGL086W, strain mad1, active compounds read low",1.01
same,normalized growth,"S. cerevisiae deletion strains, locus YGL248W, strain PDE1, active compounds read low",1.03
same,normalized growth,"S. cerevisiae deletion strains, locus YGR135W, strain pre9, active compounds read low",1.06
same,normalized growth,"S. cerevisiae deletion strains, locus YGR229C, strain SMI1, active compounds read low",1.3 [resistant] (active)
same,normalized growth,"S. cerevisiae deletion strains, locus YGR252W, strain gcn5, active compounds read low",1.08
same,normalized growth,"S. cerevisiae deletion strains, locus YHR079C, strain IRE1 (second series), active compounds read low",1.02
same,normalized growth,"S. cerevisiae deletion strains, locus YHR094C, strain hxt1, active compounds read low",1.03
same,normalized growth,"S. cerevisiae deletion strains, locus YHR129C, strain ARP1, active compounds read low",1.02
same,normalized growth,"S. cerevisiae deletion strains, locus YHR200W, strain rpn10, active compounds read low",1.02
same,normalized growth,"S. cerevisiae deletion strains, locus YIL066C, strain RNR3, active compounds read low",1
same,normalized growth,"S. cerevisiae deletion strains, locus YIL073C, strain SPO22, active compounds read low",1.28
same,normalized growth,"S. cerevisiae deletion strains, locus YIL125W, strain kgd1, active compounds read low",1
same,normalized growth,"S. cerevisiae deletion strains, locus YIR030C, strain dcg1, active compounds read low",1.02
same,normalized growth,"S. cerevisiae deletion strains, locus YJL095W, strain BCK1, active compounds read low",1.05
same,normalized growth,"S. cerevisiae deletion strains, locus YJL134W, strain LCB3, active compounds read low",1.01
same,normalized growth,"S. cerevisiae deletion strains, locus YJL168C, strain set2, active compounds read low",1.03
same,normalized growth,"S. cerevisiae deletion strains, locus YJL187C, strain SWE1 (second series), active compounds read low",1.01
same,normalized growth,"S. cerevisiae deletion strains, locus YKL009W, strain mrt4, active compounds read low",1.04
same,normalized growth,"S. cerevisiae deletion strains, locus YKL068W, active compounds read low",1.01
same,normalized growth,"S. cerevisiae deletion strains, locus YKL085W, strain MDH1 (second series), active compounds read low",1.01
same,normalized growth,"S. cerevisiae deletion strains, locus YKL085W, strain MDH1, active compounds read low",1.01
same,normalized growth,"S. cerevisiae deletion strains, locus YKL190W, strain CNB1, active compounds read low",1
same,normalized growth,"S. cerevisiae deletion strains, locus YKR001C, strain vps1, active compounds read low",0.724 (active)
same,normalized growth,"S. cerevisiae deletion strains, locus YLR039C, strain RIC1, active compounds read low",0.992
same,normalized growth,"S. cerevisiae deletion strains, locus YLR058C, strain SHM2, active compounds read low",1.01
same,normalized growth,"S. cerevisiae deletion strains, locus YLR102C, strain apc9, active compounds read low",1.02
same,normalized growth,"S. cerevisiae deletion strains, locus YLR262C, strain YPT6, active compounds read low",0.991
same,normalized growth,"S. cerevisiae deletion strains, locus YLR268W, strain sec22, active compounds read low",1.02
same,normalized growth,"S. cerevisiae deletion strains, locus YLR342W, strain FKS1 (second series), active compounds read low",0.961
same,normalized growth,"S. cerevisiae deletion strains, locus YLR371W, strain rom2, active compounds read low",1.03
same,normalized growth,"S. cerevisiae deletion strains, locus YLR418C, strain cdc73, active compounds read low",1.13
same,normalized growth,"S. cerevisiae deletion strains, locus YML016C, strain PPZ1, active compounds read low",0.996
same,normalized growth,"S. cerevisiae deletion strains, locus YML032C, strain rad52, active compounds read low",0.998
same,normalized growth,"S. cerevisiae deletion strains, locus YML124C, strain tub3, active compounds read low",1.02
same,normalized growth,"S. cerevisiae deletion strains, locus YMR078C, strain ctf18, active compounds read low",1.02
same,normalized growth,"S. cerevisiae deletion strains, locus YMR223W, strain ubp8, active compounds read low",1.01
same,normalized growth,"S. cerevisiae deletion strains, locus YMR307W, strain GAS1, active compounds read low",1.18
same,normalized growth,"S. cerevisiae deletion strains, locus YNL067W, strain RPL9B, active compounds read low",1.01
same,normalized growth,"S. cerevisiae deletion strains, locus YNL153C, strain GIM3, active compounds read low",1.04
same,normalized growth,"S. cerevisiae deletion strains, locus YNL233W, strain BNI4, active compounds read low",1.06
same,normalized growth,"S. cerevisiae deletion strains, locus YNL250W, strain rad50, active compounds read low",1.05
same,normalized growth,"S. cerevisiae deletion strains, locus YNL271C, strain bni1, active compounds read low",1.01
same,normalized growth,"S. cerevisiae deletion strains, locus YNL298W, strain CLA4, active compounds read low",1
same,normalized growth,"S. cerevisiae deletion strains, locus YNL307C, strain MCK1, active compounds read low",1.03
same,normalized growth,"S. cerevisiae deletion strains, locus YNR052C, strain pop2, active compounds read low",1.04
same,normalized growth,"S. cerevisiae deletion strains, locus YOL012C, strain htz1",0.98
same,normalized growth,"S. cerevisiae deletion strains, locus YOL147C, strain pex11, active compounds read low",1.01
same,normalized growth,"S. cerevisiae deletion strains, locus YOR061W, strain CKA2, active compounds read low",1
same,normalized growth,"S. cerevisiae deletion strains, locus YOR069W, strain VPS5, active compounds read low",1.01
same,normalized growth,"S. cerevisiae deletion strains, locus YOR136W, strain idh2, active compounds read low",1.06
same,normalized growth,"S. cerevisiae deletion strains, locus YOR144C, strain elg1, active compounds read low",1.01
same,normalized growth,"S. cerevisiae deletion strains, locus YOR184W, strain ser1, active compounds read low",0.99
same,normalized growth,"S. cerevisiae deletion strains, locus YOR316C, strain cot1, active compounds read low",1.02
same,normalized growth,"S. cerevisiae deletion strains, locus YPR119W, strain clb2, active compounds read low",1.02
same,normalized growth,"S. cerevisiae deletion strains, locus YPR141C, strain kar3, active compounds read low",1
same,normalized growth,"S. cerevisiae deletion strains, locus YPR163C, strain tif3, active compounds read low",1.03
same,normalized growth,"S. cerevisiae deletion strains, locus YPR167C, strain met16, active compounds read low",1.01
same,normalized growth,"S. cerevisiae deletion strains, strain wtn01, active compounds read low",0.989
same,normalized growth,"S. cerevisiae strains, strain wild type, active compounds read low",1.02
